Data reported in PubChem BioAssay.
Activity calls are given as the source filed them.

Experiment: S. cerevisiae RM11-1a growth modifiers, primary screen, strain RM11-1a, OD600, basal, 24 h (AID 1177);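 also: cultures grown under basal conditions with no added stressor; test concentration not given here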
Settings: OD600, 24 h, higher = more signal, called active from +8 up or from −8 down

z-score, inactive:
COc1cc(OC)c(C(O)C2C=CC3C(=O)N(c4ccccc4)C(=O)C3N2Nc2ccc(C(C)C)cc2)cc1Br (stereo not given) 0.171
CC(C)c1nc2cc(Br)ccc2c(=O)o1 0.0542
CN1C(=O)[C@@H]2[C@@H](CC(COc3ccccc3)=C3[C@@H](CCc4ccccc4)OB(O)C[C@@H]32)C1=O -0.0646
O=C(NCCN1CCOCC1)[C@@H]1c2ccccc2C(=O)N(Cc2ccc(OC(F)(F)F)cc2)[C@H]1c1ccc(CO)cc1 -0.449
CN(C)c1ccc(C(O)C2C=CC3C(=O)N(Cc4ccccc4)C(=O)C3N2n2cnnc2)cc1 (stereo not given) -0.794
CC(C)C(O)C1C=CC2C(=O)NC(=O)C2N1Nc1ccccn1 (stereo not given) 0.696
COc1ccc([Si](C)(C)[C@@H]2[C@@H](CC(=O)N3Cc4ccccc4C[C@H]3CO)O[C@]3(C(=O)N(Cc4ccc(N5CCOC5=O)cc4)c4ccccc43)[C@H]2C)cc1 0.455
COCCOC(=O)N1C(=O)[C@@]2(c3cc(C#CCC(C(=O)OC)C(=O)OC)ccc31)[C@H](C(=O)Nc1nc3ccccc3s1)[C@H]1C(=O)O[C@H](c3ccccc3)[C@H](c3ccccc3)N1[C@@H]2c1ccc(O)cc1 0.404
COc1cc(CO)cc(I)c1O[C@H]1C=C(C(=O)NCCO)C[C@@H](NC2CCCCCC2)[C@@H]1O 0.77
O=C(NC1CC1)[C@@H]1c2ccccc2C(=O)N(Cc2ccc(OC(F)(F)F)cc2)[C@H]1c1ccc(CO)cc1 -0.544
CCOC(=O)C1=CC[C@@H](c2ccc(OC)cc2)N(S(=O)(=O)c2ccc(C)cc2)[C@H]1CC -0.0802
CC1CC/C=C\[C@H]2OC34C=CCN(C(C)(C)C)C(=O)[C@H]3N(CCCO)C(=O)[C@@H]4C2C(=O)O1 (stereo not given in full) 0.0605
C=C(C)[C@@H]1CC=C(C(O)C2C=CC3C(=O)N(c4ccccc4)C(=O)C3N2Nc2ccc([N+](=O)[O-])cc2)CC1 (stereo not given in full) 0.526
C=CCOC(=O)[C@@H]1[C@H]2C(=O)O[C@H](c3ccccc3)[C@H](c3ccccc3)N2[C@H](c2ccc(OCCOC(=O)[C@H]3C[C@H]4C(=O)NCC(=O)N4[C@H]3c3cccc(OCCO)c3)cc2)[C@@]12C(=O)Nc1ccc(I)cc12 1.08
COC(=O)[C@H](Cc1ccccc1)N1CC2=CCCC=C[C@@H]2[C@H]1[C@H](O)Cc1ccccc1 -0.77
CC(=O)OCC1C2CC[C@H]3C(OCc4ccc(F)cc4C(F)(F)F)OC[C@]4(C)[C@H]3C2=C(CN4C(=O)OC(C)(C)C)[C@H](C)C1COC(C)=O (stereo not given in full) 1.93
CC(=O)c1ccc(C(O)C2C=CC3C(=O)N(c4ccccc4)C(=O)C3N2Nc2ccc(C(C)C)cc2)cc1 (stereo not given) 0.677
CC(C)NC(=O)[C@@]1(C)c2ccccc2C(=O)N(Cc2ccccc2)[C@H]1c1ccc(CO)cc1 -1.29
CCCCC(O)C1C=CC2C(=O)N(c3ccccc3)C(=O)C2N1Nc1ccc([N+](=O)[O-])cc1 (stereo not given) -0.385
Cc1ccc(S[C@]2(C(=O)NC3CC3)CC(=O)N(C(C)C)[C@@H]2c2ccc(CO)cc2I)cc1 -2.02
COCCOC(=O)N1C(=O)[C@@]2(c3cc(C#CCC(C(=O)OC)C(=O)OC)ccc31)[C@H](C(=O)Nc1nc3ccccc3s1)[C@H]1C(=O)O[C@H](c3ccccc3)[C@H](c3ccccc3)N1[C@@H]2c1ccc(OCCO)cc1 2.25
COC(=O)C1=CC(CCCO)=CC(c2cccs2)N(Cc2cc3c(cc2Br)OCO3)C=C1C(=O)OC (stereo not given) 1.92
CN1C(=O)C2C(C1=O)C1C=C(c3ccc(CO)cc3)C2C(C2CC2)N1C (stereo not given) 0.358
COCCCNC(=O)[C@@H]1c2ccccc2C(=O)N(Cc2ccc(OC(F)(F)F)cc2)[C@H]1c1ccc(CO)cc1 -1.06
COCCCNC(=O)[C@@]1(CCC(=O)OC(C)(C)C)COC(c2ccc(OCCCO)cc2)=N1 -0.561
O=C(O)[C@H](Cc1ccccc1)n1cc(C2(O)CCCCC2)nn1 -0.563
CN(C)CCCC[C@@H]1NC(=O)[C@@H]2C[C@H](C(=O)NCCCCCCNC(=O)CS)[C@H](c3ccc(O)cc3)N2C1=O -0.264
COC(=O)[C@@]1(Cc2ccc(OC)cc2)[C@H]2c3cc(C(=O)N4CCCC4)n(CCn4cc([N+](=O)[O-])nc4C)c3C[C@H]2CN1C(=O)c1ccccc1 -0.123
[N-]=[N+]=NCc1ccccc1[C@@H]1OC(c2ccc(OCCCO)cc2)=N[C@]1(Cc1ccccc1N=[N+]=[N-])C(=O)O 0.783
C=CCOC(=O)[C@H]1[C@@H]2C(=O)O[C@@H](c3ccccc3)[C@@H](c3ccccc3)N2[C@@H](c2ccc(OCCOC(=O)[C@H]3C[C@H]4C(=O)N[C@@H](CC(C)C)C(=O)N4[C@H]3c3ccc(O)cc3)cc2)[C@]12C(=O)Nc1ccccc12 2.67
COc1ccc([Si](C)(C)[C@H]2[C@H](CC(=O)N3Cc4ccccc4C[C@H]3CO)O[C@@]3(C(=O)N(c4ccccc4)c4ccccc43)[C@@H]2C)cc1 0.578
N#Cc1ccc(-c2cccc(=O)o2)cc1 0.719
COCCOC(=O)N1C(=O)[C@@]2(c3ccccc31)[C@H](C(=O)N1CCN(c3ncccn3)CC1)[C@H]1C(=O)O[C@H](c3ccccc3)[C@H](c3ccccc3)N1[C@@H]2c1ccccc1OCCO 2.04
NC(=O)NCC#Cc1ccc2c(c1)[C@]1(C(=O)N2)[C@H](c2ccc(OCCO)cc2)N2[C@H](c3ccccc3)[C@H](c3ccccc3)OC(=O)[C@H]2[C@@H]1C(=O)O -0.264
COC(=O)[C@@]1(Cc2ccc(OC)cc2)[C@H]2c3cc(C(=O)N(C)C)[nH]c3C[C@H]2CN1C(=O)c1ccccc1 0.68
